Experimental data published in the supplement of paper PMC12494721.
Counter-ions that a name gives are not always drawn.

Key:
Conditions in all cases: 20 µM; incubation time: 27 h, anaerobic, 37 °C;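 for the amine columns active = adjusted P below 0.05 in both replicates with a change the same way and a mean fold change under 0.8 or over 1.25; inactive = the rest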
[1] = tested on: Clostridium sporogenes DSM 1664; test: growth (OD595) fold change vs plate DMSO controls (fold change (ratio)); higher = more growth
In short: (§1)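 The measure reported is growth, taken as fold change against the median of DMSO controls on the same plate. Anaerobic mGAM cultures in 96-well plates (27 h, 37 °C) were read at 595 nm, blank-subtracted, corrected for compound background using 20 µM compound solutions in water, and multiplied by a calibration factor of 5 to give OD. Any fold change above 1.5 became NA, and 2 biological replicates were averaged.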

Escherichia coli IAI1 [2] = test: as above
In short: as §1

[3] = tested on: Klebsiella aerogenes DSM 30053; test: as above
In short: as §1

[4] = tested on: Ruminococcus gnavus DSM 108212; test: as above
In short: as §1

[5] = tested on: Klebsiella aerogenes DSM 30053; test: fold change of Histamine concentration vs plate DMSO controls (fold change (ratio)); higher = more amine produced, active = hit call of the paper (significant change in both replicates, either direction)
In short: (§2)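 Amines were quantified by LC–triple-quadrupole MS in dynamic MRM mode against external calibration curves, with drift correction within each batch. The samples were whole anaerobic mGAM cultures of four gut bacterial strains, grown for 27 h at 37 °C in 80 µL wells and extracted with cold acetonitrile/methanol with 0.1% formic acid, then centrifuged. Values are reported as fold change over DMSO controls on the same plate. The mean of 2 biological replicates is given.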

[6] = tested on: Clostridium sporogenes DSM 1664; test: fold change of Tryptamine concentration vs plate DMSO controls (fold change (ratio)); higher = more amine produced, active = hit call of the paper (significant change in both replicates, either direction)
In short: as §2

[7] = tested on: Ruminococcus gnavus DSM 108212; test: as above
In short: as §2

Escherichia coli IAI1 [8] = test: fold change of Putrescine concentration vs plate DMSO controls (fold change (ratio)); higher = more amine produced, active = hit call of the paper (significant change in both replicates, either direction)
In short: as §2

[9] = tested on: Klebsiella aerogenes DSM 30053; test: as above
In short: as §2

Escherichia coli IAI1 [10] = test: fold change of Cadaverine concentration vs plate DMSO controls (fold change (ratio)); higher = more amine produced, active = hit call of the paper (significant change in both replicates, either direction)
In short: as §2

[11] = tested on: Klebsiella aerogenes DSM 30053; test: as above
In short: as §2

[12] = tested on: Ruminococcus gnavus DSM 108212; test: fold change of 2-Phenylethylamine concentration vs plate DMSO controls (fold change (ratio)); higher = more amine produced, active = hit call of the paper (significant change in both replicates, either direction)
In short: as §2

Row | SMILES | growth [1] | growth (Escherichia coli IAI1 [2]) | growth [3] | growth [4] | fold change of Histamine concentration [5] | fold change of Tryptamine concentration [6] | fold change of Tryptamine concentration [7] | fold change of Putrescine concentration (Escherichia coli IAI1 [8]) | fold change of Putrescine concentration [9] | fold change of Cadaverine concentration (Escherichia coli IAI1 [10]) | fold change of Cadaverine concentration [11] | fold change of 2-Phenylethylamine concentration [12]
1 | CNC(=O)Oc1cccc(/N=C/N(C)C)c1 | 0.913 | 0.992 | 0.988 | 1.04 | 1.02 (inactive) | 1.04 (inactive) | 0.993 (inactive) | 0.96 (inactive) | 1 (inactive) | 1.02 (inactive) | 1 (inactive) | 0.934 (inactive)
2 | OCC(O)CCl (racemic) | 0.938 | 1.02 | 0.97 | 0.97 | 1.01 (inactive) | 1.11 (inactive) | 1.08 (inactive) | 0.975 (inactive) | 0.959 (inactive) | 0.891 (inactive) | 1 (inactive) | 1.18 (inactive)
3 | O=C(NCCc1ncc(C(F)(F)F)cc1Cl)c1ccccc1C(F)(F)F | 1.04 | 1.04 | 1.16 | 1.22 | 0.918 (inactive) | 0.969 (inactive) | 1.04 (inactive) | 0.983 (inactive) | 1.03 (inactive) | 0.972 (inactive) | 1.04 (inactive) | 1.02 (inactive)
4 | Fc1ccc([C@]2(Cn3cncn3)O[C@H]2c2ccccc2Cl)cc1 (racemic) | 0.97 | 1.01 | 0.994 | 1.04 | 0.991 (inactive) | 1.06 (inactive) | 0.967 (inactive) | 0.935 (inactive) | 0.954 (inactive) | 1.03 (inactive) | 0.982 (inactive) | 1.02 (inactive)
5 | CC(C)OC(=O)C(C(=O)OC(C)C)=C1SCCS1 | 1.07 | 0.971 | 1.02 | 1.08 | 0.989 (inactive) | 0.999 (inactive) | 1 (inactive) | 1.02 (inactive) | 1 (inactive) | 0.976 (inactive) | 1 (inactive) | 0.956 (inactive)
6 | O=C(Nc1ccc(F)cc1F)c1cccnc1Oc1cccc(C(F)(F)F)c1 | 0.931 | 1.02 | 1.03 | 0.965 | 1.01 (inactive) | 0.987 (inactive) | 0.983 (inactive) | 1.01 (inactive) | 0.995 (inactive) | 1.03 (inactive) | 0.993 (inactive) | 0.987 (inactive)
7 | O=[N+]([O-])O[C@H]1CO[C@H]2[C@@H]1OC[C@H]2O[N+](=O)[O-] [Isosorbide dinitrate] | 0.818 | 1.09 | 1.08 | 1.25 | 0.954 (inactive) | 1.03 (inactive) | 1 (inactive) | 1.06 (inactive) | 0.97 (inactive) | 0.94 (inactive) | 1.02 (inactive) | 1.06 (inactive)
8 | C[C@]12CC[C@H](O)C[C@H]1CC[C@@H]1[C@@H]2C[C@@H](O)[C@]2(C)[C@@H](C3=CC(=O)OC3)CC[C@]12O [Digoxigenin] | 0.957 | 1.07 | 1.03 | 0.974 | 0.938 (inactive) | 1.04 (inactive) | 1.12 (inactive) | 1.04 (inactive) | 0.964 (inactive) | 1.01 (inactive) | 1.01 (inactive) | 1.12 (inactive)
9 | C=C1C[C@@H]2[C@H](CC[C@]3(C)C(=O)CC[C@@H]23)[C@@]2(C)C=CC(=O)C=C12 [Exemestane] | 0.934 | 1 | 1.03 | 1.07 | 0.984 (inactive) | 1.07 (inactive) | 1.03 (inactive) | 1.05 (inactive) | 0.981 (inactive) | 0.996 (inactive) | 1 (inactive) | 1.02 (inactive)
10 | CN1CCN(C(=O)OC2c3nccnc3C(=O)N2c2ccc(Cl)cn2)CC1 (stereo unspecified) [Zopiclone] | 1.13 | 0.987 | 0.952 | 0.842 | 1.03 (inactive) | 1.02 (inactive) | 0.989 (inactive) | 0.98 (inactive) | 1.02 (inactive) | 0.979 (inactive) | 0.99 (inactive) | 0.988 (inactive)
11 | N#Cc1c(Cl)c(Cl)c(Cl)c(C#N)c1Cl | 0.937 | 1.02 | 0.925 | 0.962 | 1.03 (inactive) | 0.995 (inactive) | 0.853 (inactive) | 1 (inactive) | 0.995 (inactive) | 1.08 (inactive) | 0.991 (inactive) | 0.804 (inactive)
12 | CCCN(CCC)N=O [NDPA (N-nitrosodipropylamine)] | 0.977 | 0.974 | 0.99 | 0.958 | 1.01 (inactive) | 1.03 (inactive) | 1.06 (inactive) | 0.969 (inactive) | 0.982 (inactive) | 0.874 (inactive) | 1.01 (inactive) | 1.07 (inactive)
13 | CC(=O)OC1CN2CCC1CC2 (stereo unspecified) [Aceclidine hydrochloride] | 1.15 | 1.09 | 1.01 | 1.13 | 0.864 (inactive) | 1.02 (inactive) | 1.03 (inactive) | 1.02 (inactive) | 0.959 (inactive) | 0.951 (inactive) | 1.02 (inactive) | 1.01 (inactive)
